Assay results reported in PubChem BioAssay AID431 (Sanford-Burnham Center for Chemical Genomics, 2006).
Among all 63,000 compounds or so, about 1,100 (1.7%) were called active.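 Rule for the calls: active = compounds whose percent cytotoxicity in the single-dose primary screen, scaled between solvent and toxic-drug controls, exceeds 50; inactive = the rest.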 This excerpt belongs to a sample that is enriched for actives. Measured potencies and affinities stand elsewhere.

experiment: cytotoxicity in KRAS-transformed pancreatic duct cells, primary screen, cell-based, fluorescence, HTS (AID 431); settings: HPDE-C7K KRASV12 cells, Alamar Blue viability, 48 h; at 10 µM; active compounds read high;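 note: 0% = DMSO solvent wells and 100% = doxorubicin-treated wells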

Row | Structure (SMILES) | cytotoxicity
1 | CC(=O)NC1CCN(C(=O)N2CCCC2)CC1 | 7.7% (inactive)
2 | Cc1oc2cc(O)ccc2c(=O)c1Oc1ccccc1 | -6.1% (inactive)
3 | COC(=O)c1cccc(NC(=O)CSc2nnc(COc3ccccc3)n2C)c1 | 8.3% (inactive)
4 | COc1ccccc1N1CCN(c2nc(N)c(C#N)c(CC#N)c2C#N)CC1 | -4.3% (inactive)
5 | CC1(C)Cc2c(C#N)c(N3CCOCC3)nc(Cc3ccccc3)c2CO1 | 40% (inactive)
6 | CCC(=O)c1ccccc1OCCCN1C(=O)NC(C)(C)C1=O | 21% (inactive)
7 | COc1ccc(Oc2cn[nH]c2-c2ccc(O)cc2O)cc1 | 24.9% (inactive)
8 | O=C(NC1CCCCC1)C(c1ccccc1F)N(Cc1ccco1)C(=O)Cn1nnc2ccccc21 (centres undefined) | 65.1% (active)
9 | O=C(CC(NS(=O)(=O)c1ccc(Cl)cc1)c1ccco1)NCc1cccnc1 (centres undefined) | -10.2% (inactive)
10 | Cn1c(=O)oc2cc(S(=O)(=O)NC3CCCc4ccccc43)ccc21 (centres undefined) | -4% (inactive)
11 | O=C(CN1CCN(CCOCCO)CC1)N1c2ccccc2Sc2ccc(Cl)cc21 | -26% (inactive)
12 | Cc1nnc2sc(-c3cccc(NC(=O)c4cccnc4)c3)nn12 | -1% (inactive)
13 | CC(C)n1nc(C(=O)Nc2nc3ccc(S(C)(=O)=O)cc3s2)c2ccccc2c1=O | 53.7% (active)
14 | CC(C)C(=O)N1CCc2cc(-c3csc(N)n3)ccc21 | -1% (inactive)
15 | Cc1cc2n(n1)C(c1ccc(N(C)C)cc1)Nc1ccccc1-2 (centres undefined) | 23.5% (inactive)
16 | COc1ccc2c(c1OC)C(=O)N1c3ccccc3C(=O)N(c3ccccc3F)C21 (centres undefined) | 53.2% (active)
17 | Cc1ccc(N)c(C(O)(C(F)(F)F)C(F)(F)F)c1 | -9.9% (inactive)
18 | COC(=O)COc1cccc(NC(=O)c2ccccc2)c1 | -1.5% (inactive)
19 | CCc1nnc(NC(=O)c2ccc(S(=O)(=O)N(CC)Cc3ccccc3)cc2)o1 | 33% (inactive)
20 | COC(=O)c1ccccc1NC(=O)CSc1nnnn1C1CCCCC1 | 0.6% (inactive)
21 | N=c1c2c(-c3ccccc3)c(-c3ccccc3)oc2ncn1CCCN1CCOCC1 | 55.5% (active)
22 | COc1ccc(Cc2nc(-c3ccc(NC(=O)c4cccnc4)cc3)no2)cc1 | 33.9% (inactive)

Row | Structure (SMILES) | cytotoxicity
23 | Cc1cccc(N2CCN(C(=O)COc3cc(=O)n(C)c4ccccc34)CC2C)c1 (centres undefined) | -5.4% (inactive)
24 | COc1ccc(-n2nnc3c(=O)n(CC(=O)NCC4CCCO4)cnc32)cc1 (centres undefined) | -5% (inactive)
25 | CCN1CCN(Cc2cc(=O)oc3ccc(Cl)cc23)CC1 | -11% (inactive)
26 | c1cn2cc(CN3CCOCC3)nc2s1 | -3.4% (inactive)
27 | COc1ccccc1C1C=C(c2ccccc2)Nc2nnnn21 (centres undefined) | 25.4% (inactive)
28 | Cc1ccc(C)c(OCC(=O)Nc2cc(C)on2)c1 | 4.9% (inactive)
29 | N=c1n(CCN2CCCCC2)c2ccccc2n1CC(O)COc1ccccc1 (centres undefined) | 16% (inactive)
30 | CCCc1cc(=O)n2[nH]c(-c3cc(OC)c(OC)c(OC)c3)nc2n1 | -9.7% (inactive)
31 | O=C(NCc1ccc2c(c1)OCO2)c1nnc(Cc2ccc(Cl)cc2)o1 | 1.6% (inactive)
32 | COc1ccccc1-c1nnc2sc(-c3cc4ccccc4o3)nn12 | 61.8% (active)
33 | COc1ccc(C(=O)N2CCCC(c3nc(-c4cccs4)no3)C2)cc1 (centres undefined) | 3% (inactive)
34 | COc1ccc(NC(=O)C(c2ccccc2)N(C)C(=O)c2cnccn2)cc1 (centres undefined) | -2.6% (inactive)
35 | C=CCn1c(=N)c(C(=O)OCC)cc2c(=O)n3cccc(C)c3nc21 | 9.2% (inactive)
36 | COc1ccc(OC)c(NS(=O)(=O)c2ccc(N3CCCC3=O)cc2)c1 | 79.5% (active)
37 | O=C(NC1CCCC1)C1C2C=CC3(CN(Cc4cccs4)C(=O)C13)O2 (centres undefined) | 3.8% (inactive)
38 | COC(=O)/C(=C1/Oc2cc(C)oc(=O)c2S1)C(F)(F)F | 70.4% (active)
39 | N#Cc1nc(COc2ccc(-c3ccccc3)cc2)oc1NCCCN1CCOCC1 | 50.8% (active)
40 | CCCNC1=C(C)C(=O)CC1 | 15.5% (inactive)
41 | O=C(COc1ccccc1)Nc1nc2ccccc2[nH]1 | -1.5% (inactive)
42 | COc1cccc(C2=CC(c3ccc(OC)c(OC)c3OC)n3nnnc3N2)c1 (centres undefined) | -4.5% (inactive)
43 | Cc1nnc2n1NC(c1ccc(Cl)cc1)C(C(=O)N1CCC(C)CC1)S2 (centres undefined) | -14.7% (inactive)
44 | CCOC(=O)CSC1=C(C#N)C(=O)NC2(CCCCC2)S1 | 13.8% (inactive)

Row | Structure (SMILES) | cytotoxicity
45 | CCOCCSC1=C(C#N)C(c2cccs2)C(C(C)=O)=C(C)N1 (centres undefined) | 4.7% (inactive)
46 | COc1ccccc1NC(=O)N1CCCC1C(=O)Nc1nnc(C(C)C)s1 (centres undefined) | 4.6% (inactive)
47 | CC(=O)C1=C(C)NC(SCC(=O)c2ccc(F)cc2)=C(C#N)C1c1ccco1 (centres undefined) | 90.5% (active)
48 | CCSC1=C(C#N)C(c2ccccc2OC)CC(=O)N1 (centres undefined) | -0.5% (inactive)
49 | CCc1ccccc1S(=O)(=O)Cc1ccc(C(=O)NCC2CCCO2)o1 (centres undefined) | -0.8% (inactive)
50 | CS(=O)(=O)N1CCCC(c2nc(-c3ccc(S(=O)(=O)NCc4ccccc4)cc3)no2)C1 (centres undefined) | -5.6% (inactive)
51 | O=C(CSc1nnc(-c2ccc(S(=O)(=O)N3CCCC3)cc2)o1)NCc1ccco1 | -15.4% (inactive)
52 | NC(=O)CN1C(=O)C(O)(CC(=O)c2ccccc2O)c2ccccc21 (centres undefined) | -20.7% (inactive)
53 | O=C(CCc1ccccc1)Nc1ccc(NC(=O)c2ccco2)cc1 | -8.3% (inactive)
54 | CCOCCN1CCN(c2c(C)c(C)nc3cc(-c4cc(OC)cc(OC)c4)nn23)CC1 | 9.5% (inactive)
55 | CCn1c2ccccc2c2cc(C3C(C#N)=C(C)NC(C)=C3C#N)ccc21 | 7.6% (inactive)
56 | O=C(CCN1CCc2ccccc2C1)Nc1ccc2c(c1)OCO2 | -0.3% (inactive)
57 | Cn1cc(C(=O)N2CCN(C(=O)c3ccco3)CC2)c2c3ccccc3n(C)c2c1=O | -0.8% (inactive)
58 | CCOC(=O)N1CCN(Cc2nc(N)nc(Nc3ccc(Oc4ccccc4)cc3)n2)CC1 | 28% (inactive)
59 | CC(C)OCCCNC(=O)c1ccc(NC(=O)C2CCCO2)cc1 (centres undefined) | -5.7% (inactive)
60 | CN1CCc2nc(SCC(=O)Nc3ccc(F)cc3)c(C#N)cc2C1 | -5% (inactive)
61 | CN(C)CCOc1nc(-c2ccccc2)nc2c1oc1ccccc12 | 56.8% (active)
62 | CCSC1=C(C#N)C2(CCCC2)C(C#N)=C(N)N1 | 18.9% (inactive)
63 | Cc1ccc(S(=O)(=O)NC2CCOC(C)(C)C2)cc1 (centres undefined) | -15.4% (inactive)
64 | COc1ccc2c(c1)c(=O)cc(C)n2CC(=O)NCc1ccco1 | 6.1% (inactive)
